Measurements published in PMC4336329 (PLoS ONE, 2015).
In all, about 310,000 compounds went through this assay and about 14,000 (4.5%) showed an effect of 50% or more. The effect is printed as a negative number. For the sample, strong results were picked, then their nearest neighbours and some compounds at random.

target: human ether-à-go-go-related gene (hERG) potassium channel (human, UniProt Q12809); test: primary screen, population patch clamp on CHO cells stably expressing hERG; higher = less effect of the substance
Sequence (Q12809 whole entry, looked up): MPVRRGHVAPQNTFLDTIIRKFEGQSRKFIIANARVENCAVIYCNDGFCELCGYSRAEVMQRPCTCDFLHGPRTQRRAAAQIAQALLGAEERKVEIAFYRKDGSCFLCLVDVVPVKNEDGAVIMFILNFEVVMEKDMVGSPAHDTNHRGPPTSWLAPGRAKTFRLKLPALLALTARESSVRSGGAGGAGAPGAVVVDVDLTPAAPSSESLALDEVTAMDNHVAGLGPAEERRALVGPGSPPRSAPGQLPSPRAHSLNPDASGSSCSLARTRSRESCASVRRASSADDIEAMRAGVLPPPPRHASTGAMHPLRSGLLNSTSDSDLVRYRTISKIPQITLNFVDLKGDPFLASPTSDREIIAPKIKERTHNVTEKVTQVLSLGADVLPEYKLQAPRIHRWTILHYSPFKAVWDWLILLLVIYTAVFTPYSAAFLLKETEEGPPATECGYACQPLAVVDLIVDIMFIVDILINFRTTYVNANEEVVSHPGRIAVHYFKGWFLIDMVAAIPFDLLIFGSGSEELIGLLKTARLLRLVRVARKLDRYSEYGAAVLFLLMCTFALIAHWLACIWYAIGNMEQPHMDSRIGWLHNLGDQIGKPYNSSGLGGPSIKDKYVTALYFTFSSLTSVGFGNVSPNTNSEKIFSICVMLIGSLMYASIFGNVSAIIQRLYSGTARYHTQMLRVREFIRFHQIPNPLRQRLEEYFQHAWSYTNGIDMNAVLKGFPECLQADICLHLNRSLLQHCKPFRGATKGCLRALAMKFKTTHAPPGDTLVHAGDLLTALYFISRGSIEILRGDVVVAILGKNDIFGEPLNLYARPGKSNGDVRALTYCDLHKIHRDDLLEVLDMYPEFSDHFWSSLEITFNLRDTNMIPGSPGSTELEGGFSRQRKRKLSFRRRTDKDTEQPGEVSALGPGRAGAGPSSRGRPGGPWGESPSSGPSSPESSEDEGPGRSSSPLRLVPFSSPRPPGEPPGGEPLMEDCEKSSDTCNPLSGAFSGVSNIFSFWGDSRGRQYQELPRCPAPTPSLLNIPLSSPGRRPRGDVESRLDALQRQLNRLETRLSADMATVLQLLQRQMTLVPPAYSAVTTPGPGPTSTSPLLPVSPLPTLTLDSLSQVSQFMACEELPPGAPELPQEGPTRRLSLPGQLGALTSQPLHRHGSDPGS
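Further: peak tail current of the secondary pulse compared with the same well before compound.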

Row | Structure (SMILES) | hERG current change (%, negative = inhibition) at 10uM [%]
1 | CC1CCCN(C(=O)CCc2ccccc2)C1 (stereo not drawn) | -5.7
2 | CC(NC(=O)C1CCN(S(=O)(=O)c2cnc[nH]2)CC1)c1ccccc1 (stereo not drawn) | 3.81
3 | CCOc1ccc(CNC(=O)CCCn2nc(CC)n3c(cc4occc43)c2=O)cc1 | -24.7
4 | Cn1c(N)c(C(=O)COC(=O)/C=C/c2ccc(Cl)cc2)c(=O)n(C)c1=O | -43.3
5 | Cc1cccc(N2CCN(C(=O)c3cc4c(=O)n(C)c5ccccc5c4n3C)CC2C)c1 (stereo not drawn) | -16
6 | Cn1c(=O)c(-c2cc(Br)ccc2N)nc2ccccc21 | -29.3
7 | CCCc1ccc(OCC(O)CN2CCN(c3ccccn3)CC2)cc1.Cl (stereo not drawn) | -63.6
8 | COc1ccc(/C=N/n2c(C3CCCCC3)n[nH]c2=S)c(OC)c1 | 23.6
9 | O=c1c2[nH]c3ccccc3c2ncn1CCN1CCOCC1 | 4.87
10 | CC1CC(C)CN(S(=O)(=O)c2ccc(NC(=S)NC(=O)c3ccccc3)cc2)C1 (stereo not drawn) | 8.01
11 | CNC(=O)c1[nH]cnc1C(=O)Nc1ccc(OC)cc1 | 20.8
12 | COc1cccc2c1C(CO)N1C(C#N)C3CC(C(=O)O)C(C1C2)N3C (stereo not drawn) | 12.3
13 | CCOC(=O)CC(NC(C)=O)c1ccc([N+](=O)[O-])cc1 (stereo not drawn) | -1.79
14 | O=C1CN(C(=O)c2ccccc2)C(c2ccccc2)c2cc(F)ccc2N1 (stereo not drawn) | -75.1
15 | O=C(NCc1ccccn1)c1ccc(Cl)c(S(=O)(=O)N2CCCCCC2)c1 | -64.5
16 | Cc1ccc(CN(C)CCc2ccccn2)cc1 | -41.1
17 | O=C(CSc1nnnn1-c1ccccc1)NCC1(N2CCOCC2)CCCCC1 | -21.3
18 | O=C(CN1CCN(Cc2ccccc2)CC1)Nc1nc2ccccc2s1 | -68.2
19 | Cc1cc(C)nc(Nc2n[nH]c(C)n2)n1 | 16.4
20 | O=c1c2ccccc2nc(-c2ccco2)n1/N=C/c1ccco1 | 13.1
21 | COCC(C)NC(=O)c1ccc2c(c1)S(=O)(=O)c1ccccc1C2=O (stereo not drawn) | 3.96
22 | CCCCn1c(CN(C)Cc2ccccc2)nc2c1c(=O)n(C)c(=O)n2C | -39.9
23 | COc1ccc2nc(NC(=O)CCc3ccc(OC)c(OC)c3)sc2c1 | 26.2
24 | Cc1cc(C)n2c(Nc3ccc4c(c3)OCCO4)c(-c3ccccc3)nc2n1 | -16.7
